Dicer inh = inhibitors of human Dicer processing of pre-microRNA; Q9UPY3; cat-ELCCA pre-miR-21 Dicer processing, chemiluminescence; stronger effect = higher value; z-score at 25 µM; hit rate 6% among 47,000; in the data active = z-score above about 3, passing the limit was not always enough;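 note: plate controls were vehicle for no effect and no enzyme for full effect; higher signal means more uncleaved substrate so more Dicer inhibition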
* hit, by the source's call. This excerpt belongs to a sample that is enriched for hits.

SMILES | Dicer inh
Cc1ccc(S(=O)(=O)CCSc2nnc(-c3ccco3)n2C)cc1 | -2.2
CC(=O)OC(C(=O)O)C(OC(C)=O)C(=O)Nc1ccc(Cl)cc1 (configuration not stated) | 3.1*
CC(C)OC(=O)c1cnn2c(C(F)(F)F)cc(-c3ccc(F)cc3)nc12 | 4.7*
CCCCCOC(=O)C1=C(C)NC2=C(C(=O)CCC2)C1c1ccc(C)cc1 (configuration not stated) | -0.29
CCc1cc2c(=O)c(-c3nc4ccccc4[nH]3)coc2c(CN(CC)CC)c1O | 0.96
COc1cc(OC)c(NC(=O)C(Sc2ccccc2N)c2ccccc2)cc1Cl (configuration not stated) | 0.24
CCc1ccc2[nH]c(C(=O)Nc3ccc(C(F)(F)F)c(C#N)c3)cc2c1 | -1.9
CN1C(=O)C(O)(CC(=O)c2ccc(Cl)cc2)c2ccccc21 (configuration not stated) | 3.9*
O=c1c(-c2ccc(Cl)cc2)c(C(F)(F)F)oc2c(CN3CCOCC3)c(O)ccc12 | -0.77
CSC1=NCCN1C(=O)c1c(-c2ccccc2)noc1C | -0.91
Cc1ccc(/C(C#N)=C2C=C/C(=N\O)C(Cl)=C\2)cc1 | 2.6
O=C(O)c1ccc2ccccc2c1-c1c(C(=O)O)ccc2ccccc12 | 1.1
Cc1ccccc1NC1=NS(=O)(=O)c2ccccc21 | -2.4
Cc1cc(C)nc(N2CCC(NC3CC(=O)N(c4ccc(F)cc4)C3=O)CC2)n1 (configuration not stated) | 0.35
COc1ccc(Oc2sccc2[N+](=O)[O-])cc1 | 0.72
COc1ccc(-c2ccc(-c3noc(-c4cccc(OC)c4)n3)c(OC)n2)cc1 | -0.9
CCOC(=O)C(NC(=O)Cc1ccccc1)(Nc1cccc(C(F)(F)F)c1)C(F)(F)F (configuration not stated) | 0.89
CCC(C)NC(=O)c1cc2n(n1)C(C(F)(F)F)CC(c1ccc3c(c1)OCO3)N2 (configuration not stated) | 2.5
COC(=O)CSc1nnc(-c2ccc(N(C)C)cc2)o1 | -1.2
O=[N+]([O-])c1ccc(Oc2ccc(Cl)cc2)nc1 | -0.64
CC(=O)c1ccccc1C(=O)c1ccc(Cl)cc1 | 59*
CCOc1cc(S(=O)(=O)Nc2cccnc2)ccc1Cl | 0.88
CCCCSc1nnc2c(n1)[nH]c1ccc(C)cc12 | -0.6
COc1ccc(NS(=O)(=O)c2ccc3c4c(cccc24)C(=O)N3)cc1 | 0.18
COc1ccccc1C1CCN(c2ccc(C3OCCCO3)cc2[N+](=O)[O-])CC1 | 0.03
SMILES | Dicer inh
O=C(c1cccnc1)N(c1ccc2oc(=O)sc2c1)S(=O)(=O)c1ccc(Cl)cc1 | 10*
CCOC(=O)N/N=C(\C)c1ccccc1O | 0.81
Cc1ccc(-c2cnc(NCc3ccc(Cl)cc3)n2C)cc1 | 3.2*
CCN(CC)CCn1c(NCc2cccc(Br)c2)nc2ccccc21 | 3.9*
CCCCn1c2ccccc2c2nc3cc(OC)c(OC)cc3nc21 | 1
CC1=C(C(=O)Nc2ccccc2)S(=O)CCO1 (configuration not stated) | 3.3*
CC1CCc2c(sc3nnn(CC(=O)OC(C)C)c(=O)c23)C1 (configuration not stated) | 1.4
O=C(Nc1ccc(N2CCOCC2)cc1)c1cc2cc(Cl)ccc2[nH]1 | 4*
Cc1cc(=O)n(-c2ccc(O)cc2)[nH]1 | -7.2
O=C(Oc1ccc(Cl)c2cccnc12)c1cccnc1 | 3.5*
CCOc1ccc(NC2CC(=O)N(c3ccc(OC)cc3OC)C2=O)cc1 (configuration not stated) | -1.9
CSc1nnc(SC)n1CCNC(=O)c1cccc(Cl)c1 | -0.27
O=C(COc1ccc(C2=Nc3ccccc3NC(c3ccccc3)C2)cc1)Nc1ccccc1 (configuration not stated) | 1.2
COC(=O)c1cc(-c2cc(OC)ccc2OC)no1 | 0.69
O=C(O)CCCN1C(=O)c2cccc3cccc(c23)C1=O | 2.1
CN(C)NC(=O)Nc1cc(C(C)(C)C)n(-c2c(Cl)cc(Cl)cc2Cl)n1 | 0.56
CC(=O)OCC(=O)[C@@]1(O)[C@H](C)CC2C3CCC4CC(=O)C=CC4(C)C3[C@H](O)CC21C (some centres not stated) | 0.65
Cn1nc(-c2ccc(Br)s2)c(Br)c1C(F)(F)F | 45*
COC(=O)C1=C(Nc2ccc(Cl)cc2)CSC1 | -1.8
O=C(O)c1cccnc1Oc1ccc2c(c1)OCO2 | 41
CC(C)NC(=O)C(=O)NCC1CCCO1 (configuration not stated) | 0.7
Cc1ccc(C)n1N(C)c1ccc([N+](=O)[O-])cn1 | -0.08
Cc1[nH]n(-c2ccccc2)c(=O)c1N=Nc1ccc(N2CCCCC2)cc1 | 3.6*
COC(=O)C1=NNC2C(=O)N(c3ccc(F)cc3)C(=O)C12 (configuration not stated) | 1.8
N#Cc1nc(COc2cccc(Cl)c2)oc1NCc1ccco1 | 1.2
SMILES | Dicer inh
Cc1cc(C)c2ccc(C3=C(O)c4ccccc4C3=O)nc2c1O | 2
COc1ccc(S(=O)(=O)NCC(=O)O)cc1 | 1.4
Cc1ccc(C2c3c(oc4ccccc4c3=O)C(=O)N2c2ccc(C)cn2)cc1 (configuration not stated) | 4.2*
C=CCOC(=O)c1sc(N2C(=O)c3oc4ccccc4c(=O)c3C2c2cccc(OC)c2)nc1C (configuration not stated) | 0.56
O=C(Nc1ccc(Br)cc1)C1Sc2nnc(-c3ccccc3)n2NC1c1ccccc1 (configuration not stated) | -0.38
CC(C)S(=O)(=O)C/C(N)=N/OC(=O)Nc1ccc(Cl)cc1 | 2
Cn1c(OCc2ccc3c(c2)OCO3)nc2c1c(=O)n(Cc1ccccc1F)c(=O)n2C | 0.69
COCCCNC(=S)Nc1ccc(F)cc1 | -0.92
O=C(O)c1cccc2cccc(Sc3cccc4ccccc34)c12 | 0.88
